Several values for one entry are separate records, joined by “and”; a condition that tells them apart may be missing. Equal values may be shown once. The whole screen tested about 5,500 compounds, of which about 2,000 (36%) were called active. About 18% were inconclusive and are not listed. Rule as the data show it: active = normalized growth mostly below about 0.91 (no sharp cut-off); inconclusive = no clear call, values can overlap the other calls; inactive = mostly above about 0.92. Some of the results follow.
Experiment: chemical genetic growth profiling, strain panel (AID 1159580);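 also: tested at 20 µM; growth read once vehicle control cultures reached saturation at 30 °C; 1 = growth at the plate median or of vehicle wells; lower values mean less growth of the strain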
Conditions: S. cerevisiae deletion strains, growth OD
[1] = locus YAL013W, strain DEP1, hits give low values
[2] = locus YBR229C, strain ROT2, hits give low values
[3] = locus YDL101C, strain DUN1, hits give low values
[4] = locus YDR150W, strain NUM1, hits give low values
[5] = locus YEL061C, strain CIN8, hits give low values
[6] = locus YGR078C, strain PAC10, hits give low values
[7] = locus YHR030C, strain SLT2, hits give low values
[8] = locus YJR043C, strain POL32, hits give low values
[9] = locus YJR075W, strain HOC1, hits give low values
[10] = locus YLR039C, strain RIC1, hits give low values
[11] = locus YLR262C, strain YPT6, hits give low values
[12] = locus YMR263W, strain SAP30, hits give low values
[13] = locus YMR307W, strain GAS1, hits give low values
[14] = locus YNL153C, strain GIM3, hits give low values

Measured: normalized growth

CN1CC(CNC(=O)OCc2ccccc2)CC2c3cccc4c3c(cn4C)CC21 (centres undefined)
inactive: [1] 1.01 | locus YBR021W, strain FUR4, hits give low values 1.02 | [2] 1 | locus YCL029C, strain bik1, hits give low values 0.977 | locus YDL035C, strain GPR1, hits give low values 1.04 | locus YDL074C, strain BRE1, hits give low values 0.999 | [3] 0.978 | locus YDL185W, strain tfp1, hits give low values 0.97 | locus YDL192W, strain arf1, hits give low values 0.993 | locus YDR101C, strain arx1, hits give low values 0.995 | [4] 0.994 | locus YDR162C, strain NBP2, hits give low values 1.02 | locus YDR318W, strain mcm21, hits give low values 0.985 | locus YDR388W, hits give low values 0.987 | locus YDR502C, strain sam2, hits give low values 0.941 | [5] 0.992 | locus YER110C, hits give low values 0.972 | locus YER155C, strain BEM2, hits give low values 0.991 | locus YER167W, strain BCK2, hits give low values 1 | locus YGL078C, strain dbp3, hits give low values 0.995 | locus YGL086W, strain mad1, hits give low values 0.982 | locus YGL248W, strain PDE1, hits give low values 0.989 | [6] 0.995 | locus YGR135W, strain pre9, hits give low values 0.984 | locus YGR252W, strain gcn5, hits give low values 1.04 | [7] 0.998 and 0.982 | locus YHR079C, strain IRE1 (second series), hits give low values 0.965 | locus YHR079C, strain IRE1, hits give low values 0.972 | locus YHR094C, strain hxt1, hits give low values 0.988 | locus YHR129C, strain ARP1, hits give low values 0.999 | locus YHR200W, strain rpn10, hits give low values 0.985 | locus YIL066C, strain RNR3, hits give low values 1.01 | locus YIL073C, strain SPO22, hits give low values 0.911 | locus YIL125W, strain kgd1, hits give low values 1 | locus YIR030C, strain dcg1, hits give low values 0.986 | locus YJL095W, strain BCK1, hits give low values 0.957 and 0.968 | locus YJL134W, strain LCB3, hits give low values 0.995 | locus YJL168C, strain set2, hits give low values 1 | locus YJL187C, strain SWE1 (second series), hits give low values 0.973 | [8] 1.07 | locus YJR066W, strain TOR1, hits give low values 0.877 | [9] 0.981 | locus YKL009W, strain mrt4, hits give low values 0.979 | locus YKL068W, hits give low values 0.983 | locus YKL085W, strain MDH1 (second series), hits give low values 0.975 | locus YKL085W, strain MDH1, hits give low values 0.975 | locus YKR001C, strain vps1, hits give low values 0.996 | [10] 0.988 | locus YLR058C, strain SHM2, hits give low values 0.988 | locus YLR102C, strain apc9, hits give low values 0.986 | locus YLR113W, strain HOG1, hits give low values 1.03 | [11] 0.998 | locus YLR268W, strain sec22, hits give low values 0.986 | locus YLR330W, strain CHS5, hits give low values 0.993 | locus YLR342W, strain FKS1 (second series), hits give low values 1.07 | locus YLR371W, strain rom2, hits give low values 0.992 | locus YLR418C, strain cdc73, hits give low values 1.01 | locus YML016C, strain PPZ1, hits give low values 0.999 | locus YML032C, strain rad52, hits give low values 0.998 | locus YML124C, strain tub3, hits give low values 1 | locus YMR078C, strain ctf18, hits give low values 0.983 | locus YMR223W, strain ubp8, hits give low values 0.979 | [12] 0.979 | [13] 1.16 | locus YNL067W, strain RPL9B, hits give low values 0.96 | [14] 0.981 | locus YNL183C, strain NPR1, hits give low values 0.879 | locus YNL233W, strain BNI4, hits give low values 0.986 | locus YNL250W, strain rad50, hits give low values 0.971 | locus YNL271C, strain bni1, hits give low values 0.992 | locus YNL298W, strain CLA4, hits give low values 0.99 | locus YNL307C, strain MCK1, hits give low values 0.985 | locus YNR052C, strain pop2, hits give low values 0.975 | locus YOL012C, strain htz1 0.968 | locus YOL147C, strain pex11, hits give low values 0.989 | locus YOR061W, strain CKA2, hits give low values 0.994 | locus YOR069W, strain VPS5, hits give low values 0.997 | locus YOR136W, strain idh2, hits give low values 0.98 | locus YOR144C, strain elg1, hits give low values 1.01 | locus YOR184W, strain ser1, hits give low values 1 | locus YOR231W, strain MKK1, hits give low values 0.991 | locus YOR316C, strain cot1, hits give low values 0.979 | locus YPL256C, strain CLN2, hits give low values 0.986 | locus YPR119W, strain clb2, hits give low values 0.981 | locus YPR141C, strain kar3, hits give low values 0.988 | locus YPR163C, strain tif3, hits give low values 1 | locus YPR167C, strain met16, hits give low values 0.991 | strain wtn01, hits give low values 1.01

C[C@]12N[C@H](Cc3ccccc31)c1ccccc12
inactive: locus YAL040C, strain CLN3, hits give low values 1.04 | locus YCL061C, strain MRC1 (second series), hits give low values 0.988 | [4] 1 | locus YDR363W, strain ESC2, hits give low values 0.953 | locus YER002W, strain NOP16, hits give low values 0.964 | [6] 0.973 | [13] 1 | locus YNL128W, strain TEP1, hits give low values 0.992 | [14] 0.978 | locus YNL175C, strain NOP13, hits give low values 0.98 | locus YNL197C, strain WHI3, hits give low values 0.957 | locus YNL224C, strain SQS1, hits give low values 0.979 | locus YOR083W, strain WHI5 (second series), hits give low values 0.995

N#Cc1cccc(Cn2c(=O)oc3ccccc32)c1
inactive: [1] 0.988 | [2] 0.991 | [3] 0.977 | [4] 0.998 | [5] 0.989 | [6] 1 | locus YGR229C, strain SMI1, hits give low values 0.985 | [7] 0.907 | locus YHR087W, strain rtc3, hits give low values 0.988 | locus YJL187C, strain SWE1, hits give low values 0.996 | [8] 1 | [9] 0.986 | locus YKL190W, strain CNB1, hits give low values 1 | [10] 1.04 | locus YLR058C, strain SHM2 (second series), hits give low values 0.998 | locus YLR085C, strain ARP6, hits give low values 1.11 | [11] 1.01 | locus YML094W, strain GIM5, hits give low values 0.972 | locus YMR219W, strain ESC1, hits give low values 0.993 | [12] 0.995 | [14] 0.998 | locus YNL298W, strain CLA4 (second series), hits give low values 0.996 | locus YNL322C, strain KRE1, hits give low values 0.984 | locus YNR030W, strain Alg12, hits give low values 0.977 | locus YOL006C, strain TOP1, hits give low values 1.04 | locus YPL055C, strain LGE1, hits give low values 1.01 | locus YPL241C, strain CIN2, hits give low values 1.06 | locus YPR135W, strain CTF4, hits give low values 1

From PubChem BioAssay AID1159580 (chemical genetic matrix, 2015)
